From paper PMC4552634, “A New Set of Chemical Starting Points with Plasmodium falciparum Transmission-Blocking Potential for Antimalarial Drug Discovery” (PLoS ONE, 2015)
About 3,200 (25%) of roughly 13,000 compounds showed an effect of 50% or more. This is one part of the list.

What follows are compounds tested on P. falciparum stage V gametocytes. Details: 48 h, 5 µM; inhibitor.
Set-up: BacTiter-Glo ATP luminescence viability of purified stage V gametocytes in 384-well plates, per cent inhibition versus DMSO

Row | Structure (SMILES) | % Inhibition
1 | CC(=O)Nc1ccc2[nH]cc(C3CCN(CC4CCN(C(=O)/C=C/c5ccc(Cl)c(Cl)c5)CC4)CC3)c2n1 [TCMDC-140112] | -22.97%
2 | O=C(CN1CCN(C(=O)c2ccco2)CC1)Nc1ccccc1Br [TCMDC-124849] | 32.72%
3 | COc1ccc(CNC2CCN(C)CC2)cc1-c1ccc(S(=O)(=O)NCc2ccccc2)c(F)c1 [TCMDC-132262] | 59.53%
4 | CC(C)CCCC(C)NC[C@@H](O)[C@H](Cc1ccccc1)NC(=O)c1cc(N2CCCC2=O)cc(N(c2ccccc2)S(C)(=O)=O)c1 (stereo partly drawn) [TCMDC-138851] | 82.88%
5 | CC(C)C[C@H](Nc1ccnc(NCC2CCCCC2)n1)C(=O)Nc1ccccc1 [TCMDC-134714] | -42.51%
6 | CC(=O)Nc1cccc(Nc2nccc(-c3c(-c4cccc(NC(=O)c5c(F)cccc5F)c4)nn4ncccc34)n2)c1 [TCMDC-135548] | -25.11%
7 | CN(C)CCCn1cncc1-c1ccc2ncnc(Nc3ccc4c(cnn4Cc4ccccc4)c3)c2c1 [TCMDC-138087] | -19.79%
8 | NS(=O)(=O)c1cccc(Nc2nccc(-c3c(-c4cccc(NC(=O)c5c(F)cccc5F)c4)nn4ccccc34)n2)c1 [TCMDC-135780] | -65.73%
9 | Cc1cc(N[C@@H](Cc2ccccc2)C(=O)NCc2cccc(F)c2)nc(NCc2ccccc2C)n1 [TCMDC-134903] | -28.89%
10 | O=C(Nc1ccccc1)N(Cc1ccc(-c2cccc(CNC3CCCC3)c2)cc1)C1CCN(Cc2ccccc2)CC1 [TCMDC-140601] | 107.8%
11 | O=C(Nc1cccc(-c2cccc(-c3nc4ccc(C(F)(F)F)cc4[nH]3)c2)c1)c1csnn1 [TCMDC-136902] | 10.49%
12 | CCCNC(=O)Nc1cc2cc(-c3cccc(CN4CCCCC4)c3)ccc2n2c(C)nnc12 [TCMDC-136740] | 104.3%
13 | O=C(c1cccc(-c2noc(C(F)(F)F)n2)c1)N1CCN(c2nsc3ccccc23)CC1 [TCMDC-132425] | -18.4%
14 | CC[C@H]1CN2CC[C@@H]1C[C@H]2[C@H](O)c1cc(N2CCC(O)CC2)nc2ccc(OC)cc12 [TCMDC-141415] | 17.87%
15 | Oc1cccc2ccc(Nc3ccccn3)nc12 [TCMDC-125567] | 43.59%
16 | CCN(CCCN1CCCCC1)c1cc(C)nc(Nc2ccc(C)c(Cl)c2)n1 [TCMDC-132438] | -8.632%
17 | O=C(Nc1cccc(-c2nn3ccccc3c2-c2ccnc(Nc3cccc(C(F)(F)F)c3)n2)c1)c1c(F)cccc1F [TCMDC-135527] | -78.64%
18 | COc1ccc(CCNCCCCCNCCCc2ccc(Cl)cc2)cc1OC [TCMDC-131278] | 107.5%
19 | CC(C)(C)c1ccc(CNC(=O)c2cc(CNC3CCNC3)ccc2O)cc1 (stereo not drawn) [TCMDC-140761] | 47.42%
20 | O=C(Nc1ccccc1)c1ccc(N2CCC(COc3cccc(C(F)(F)F)c3)CC2)nc1 [TCMDC-134507] | -9.482%
21 | O=C(c1cccs1)N1CCN(c2ccc([N+](=O)[O-])c(NC3CC3)c2)CC1 [TCMDC-123877] | 88.85%
22 | CCCc1ccc(Nc2nc(C)cc(N(CC)CCCN3CCCCC3)n2)cc1 [TCMDC-132453] | 39.01%
23 | O=S(=O)(Nc1ccc2nccc(N3CCNCC3)c2c1)c1ccc2oc3ccccc3c2c1 [TCMDC-139406] | -1.818%
24 | CCN1C(=O)C(CC(=O)Nc2cccc(Cl)c2)N(Cc2ccc(OC)c(OC)c2)C1=S (stereo not drawn) [TCMDC-123795] | 79.41%

Row | Structure (SMILES) | % Inhibition
25 | O=C(Nc1cccc(-c2ccc(-c3nc4ccc(F)cc4[nH]3)cc2)c1)Nc1ccc(Cl)c(Cl)c1 [TCMDC-133280] | -66.79%
26 | Nc1nccc2ccc(-c3cccc(OCc4ccccc4)c3)cc12 [TCMDC-133430] | 24.46%
27 | COc1ccc(CN(C)Cc2ccc(NC(=O)c3cccc4c(=O)c5cccc(C)c5[nH]c34)cc2)cc1OC [TCMDC-131852] | 2.818%
28 | CCc1ccnc2c(N3CCCC3=O)cc(C(=O)N[C@@H](Cc3ccccc3)[C@H](O)CNC3CCOCC3)cc12 [TCMDC-135882] | -3.363%
29 | COc1ccc(C2CC(=O)C3=C(C2)NC(C)=C(C(=O)OC(C)C)C3c2c(F)cccc2Cl)cc1OC (stereo not drawn) [TCMDC-124040] | 34.34%
30 | CCc1ccc(Cc2cnc3nc(N)nc(N)c3c2C)cc1CC [TCMDC-138054] | 77.27%
31 | N#C/N=C(\NCCCCCCCCN/C(=N\C#N)NCCSCc1csc(N=C(N)N)n1)NCCCSc1csc(N=C(N)N)n1 [TCMDC-139456] | -7.363%
32 | CN1CCN(c2ccnc3ccc(NC(=O)Cc4ccc(-c5ccncc5)c5ccccc45)cc23)CC1 [TCMDC-139256] | 19.54%
33 | COc1ccc(N2CCN(CCCOc3ccc(NC(=O)c4cc(Cl)cc(Cl)c4)cc3)CC2)c(OC)c1 [TCMDC-138225] | -23.18%
34 | Oc1ccc(OCc2ccccn2)cc1 [TCMDC-125881] | 0.9057%
35 | CC(C)(C)CNCC(C)(C)c1nc(-c2ccc(Cl)c(O)c2)c(-c2ccncc2)[nH]1 [TCMDC-140549] | -40.13%
36 | O=C(NC1CC1)c1ccc(N2CCCCN2CCc2ccccc2)c(C(F)(F)F)c1 [TCMDC-135276] | 0.5792%
37 | O=C(Nc1ccc2c(c1)CCN2C1CCN(Cc2csc3ccccc23)C1)c1ccco1 (stereo not drawn) [TCMDC-135069] | 39.32%
38 | O=C(Nc1ccc2ccccc2c1)N(CCCn1ccnc1)Cc1csc(-c2ccc(CNCc3ccccc3)cc2)n1 [TCMDC-141798] | 15.32%
39 | Cc1oc(-c2ccc(Cl)cc2)cc1C(=O)NCCC1CCN(CCCCCNC(=O)/C=C/c2ccc(Cl)c(Cl)c2)CC1 [TCMDC-140009] | 105.7%
40 | O=C(Nc1cccc(-c2ccc(CN3CCC(O)CC3)cc2)c1)c1ccc(Cl)cc1 [TCMDC-132633] | -6.492%
41 | COc1cccc(CN2CCCN(Cc3cccc(NC(=O)c4cc5ccccc5s4)c3)CC2)c1 [TCMDC-141874] | -57.17%
42 | COc1cc(C2Nc3ccc4ccccc4c3C3=C2C(=O)CC(C)(C)C3)ccc1Oc1ccc([N+](=O)[O-])cc1C#N (stereo not drawn) [TCMDC-125717] | 30.01%
43 | CCC[C@@H]1CCN[C@H]([C@H](O)c2ccnc3ccc(OC)cc23)C1 [TCMDC-138233] | -1.678%
44 | N#Cc1ccc2c(c1)CCN(CCC1CCC(NC(=O)c3ccc(-c4ccccn4)s3)CC1)CC2 (stereo not drawn) [TCMDC-139840] | -69.85%
45 | O=C(C=Cc1ccc(Cl)c(Cl)c1)NCCCCCN1CCC(CCNC(=O)C(c2ccccc2)c2ccccc2)CC1 [TCMDC-139570] | 77.62%
46 | CCc1ccc(NC(=O)c2ccc(CN3CCCN(Cc4cccc(O)c4)CC3)cc2)cc1 [TCMDC-136439] | -0.6993%
47 | CC(C)N1CCC(N(Cc2ccc(-c3ccc(C(F)(F)F)cc3)cc2)C(=O)Cn2c(CCc3cccc(F)c3F)cc(=O)c3c2CCC3)CC1 [TCMDC-141280] | 120.6%
48 | CC(=O)Nc1cccc(C(=O)Nc2cccc(-c3csc(-c4nc5ccccc5[nH]4)c3)c2)c1 [TCMDC-132398] | -2.258%

Row | Structure (SMILES) | % Inhibition
49 | O=C(Nc1ccc(Cn2ncc(N3CCCNCC3)c(Cl)c2=O)cc1)Nc1cccc(Oc2ccccc2)c1 [TCMDC-133316] | 4.228%
50 | CCOC(=O)c1cc(C(=O)NCCCCN2CCC(c3ccc(CC)cc3OCC)CC2)ccc1-c1ccc(C(F)(F)F)cc1 [TCMDC-138755] | 83.47%
51 | Cc1cccc2nc(-c3cccc(-c4ccc(CNCCc5ccncc5)cc4)c3)[nH]c12.O=C(O)C(F)(F)F [TCMDC-132846] | -3.628%
52 | COc1ccc(O)c(C(=O)c2cc(C(=O)NC3CCCCC3)c(=O)n(C3CCCCC3)c2)c1 [TCMDC-124510] | 4.971%
53 | O=C(NCCCCN1CCC(O)(c2ccc(Cl)cc2)CC1)c1ccc(Br)cc1 [TCMDC-131982] | -5.43%
54 | O=C(Nc1cc(Cl)c(Cl)cc1NC(=O)c1cccc(-c2ccccc2)c1O)c1cccc(-c2ccccc2)c1O [TCMDC-139548] | 45.99%
55 | CN(C)CCNCc1ccc(-c2cccc(-c3nc4ccccc4[nH]3)c2)cc1 [TCMDC-132539] | 20.35%
56 | Cn1nc(-c2ccc(CNC3CCc4ccccc43)cc2)c2cnc(NCCCN3CCCC3)nc21 (stereo not drawn) [TCMDC-135036] | 65.55%
57 | O=C(Nc1ccc2c(c1)CCN2C1CCN(Cc2ccc(F)cc2Cl)C1)c1ccco1 (stereo not drawn) [TCMDC-135068] | -23.63%
58 | O=C(O)C(F)(F)F.c1cc(CNCC2CCCO2)cc(-c2ccc(-c3nc4ccccc4[nH]3)s2)c1 (stereo not drawn) [TCMDC-133107] | -4.99%
59 | CC(C)CN1CCCN(Cc2cccc(NC(=O)c3cc4ccccc4s3)c2)CC1 [TCMDC-141869] | -90.88%
60 | CCN(C(=O)NC)C1c2cc(C#N)ccc2OC(C)(C)C1O (stereo not drawn) [TCMDC-131556] | 13.93%
61 | COc1ccccc1CCNc1nc(C)cc(N[C@@H](CC(C)C)C(=O)NCCc2ccccc2)n1 [TCMDC-134807] | 30.27%
62 | CCN(CC)CCN(Cc1ccc(-c2ccc(C(F)(F)F)cc2)cc1)C(=O)CN1C(CCc2cccc(F)c2F)=NS(=O)(=O)c2ccccc21 [TCMDC-141806] | 67.96%
63 | Cc1cccc2[nH]c(-c3cccc(-c4ccc(NC(=O)Cc5ccon5)cc4)c3)nc12 [TCMDC-136906] | -38.48%
64 | COc1ccc2nccc([C@H](O)CN3CCC(NCc4ccc5c(c4C)OCCO5)CC3)c2n1 [TCMDC-136066] | 21.32%
65 | Oc1ccc(CN2CCN(CCOC(c3ccccc3)c3ccc(Cl)cc3)CC2)cc1Cl (stereo not drawn) [TCMDC-135689] | 3.239%
66 | CCCCCCCc1ccc(-c2c(C)[nH]c(C)c(Cl)c2=O)cn1 [TCMDC-135816] | 34.89%
67 | Cn1cncc1CCN(Cc1ccc(-c2ccc(C(F)(F)F)cc2)cc1)C(=O)Cn1c(SCc2cccc(F)c2F)cc(=O)c2ccccc21 [TCMDC-141451] | 112.4%
68 | O=C(/C=C/c1c(Cl)cccc1Cl)NC1CCC(CN2C3CCC2CC(c2c[nH]c4ccccc24)C3)CC1 (stereo not drawn) [TCMDC-140103] | 74.61%
69 | O=c1cc(NCCCNC2CCCc3c2cc(Cl)c(Cl)c3Cl)[nH]c2ccccc12 (stereo not drawn) [TCMDC-139478] | 2.268%
70 | CCN(CC)CCN(CCN(CC)CC)c1ccc(-c2nc3cc(Cl)c(Cl)cc3[nH]2)cc1 [TCMDC-139329] | 70.38%
71 | COc1ccc(NC(=O)Nc2cccc(-c3ccc(-c4nc5cccc(C)c5[nH]4)s3)c2)cc1 [TCMDC-133242] | 1.322%
72 | COc1c(Br)cc(Br)cc1C(C)=O [TCMDC-123841] | -7.365%
